From PubChem BioAssay
This is a sample that favours compounds with a hit; in the whole collection about 1.2% have one here.
RGS8-Gao: human RGS8-Galphao interaction regulation; multiplexed bead flow cytometry, RGS8-Galphao binding; actives lie on both sides; response (percent of control binding), % at 10 µM; 220,000 tested, 0.34% active; in the data active = response below about 60% or above about 140%; inactive = in between;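 note: Galphao activated as the GDP aluminium fluoride complex binding bead-coupled RGS8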
Target sequence (P09471 whole entry, looked up): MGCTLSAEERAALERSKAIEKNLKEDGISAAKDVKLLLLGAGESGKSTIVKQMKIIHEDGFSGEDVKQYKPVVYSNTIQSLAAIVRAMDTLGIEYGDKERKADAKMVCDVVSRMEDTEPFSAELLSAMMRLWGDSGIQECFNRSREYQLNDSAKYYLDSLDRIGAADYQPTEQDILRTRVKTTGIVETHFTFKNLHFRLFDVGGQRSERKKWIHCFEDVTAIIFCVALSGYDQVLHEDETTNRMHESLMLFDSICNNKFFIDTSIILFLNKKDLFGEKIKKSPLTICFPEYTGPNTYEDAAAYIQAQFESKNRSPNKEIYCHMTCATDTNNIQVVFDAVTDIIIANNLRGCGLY
RGS7-Gao: regulators of human RGS7-Galphao interaction | P09471 | Multiplexed bead flow cytometry, RGS7-Galphao binding; actives lie on both sides | binding response (% of control), % at 10 µM | 220,000 tested, 0.35% active | AID 1439; in the data active = binding response below about 49% or above about 150%; inconclusive = no clear call, values can overlap the other calls; inactive = in between;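 note: fluorescent Galphao held in activated GDP-AlF4 state binding bead-coupled RGS7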
GSH fluor: compound fluoresces at 488/530 nm on GSH beads. GSH beads flow cytometry, compound fluorescence 488/530 nm; active compounds read high. fluorescence (KMESF) at 10 µM. 190,000 tested, 0.25% active; in the data active = fluorescence above about 89;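 note: glutathione beads carrying GST-tagged Bcl family fusion proteins plus one bare bead set; values are compound well signal with DMSO vehicle wells as background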
Avidin fluor: compound fluoresces at 488/530 nm on avidin beads; fluorescence (KMESF) at 10 µM; compound fluorescence 488/530 nm, flow cytometry; active compounds read high; 220,000 tested, 0.38% active; AID 1775; in the data active = fluorescence above about 47
RGS16-Gao HTS: modulates binding between human RGS16 and Galphao. O15492+P09471. bead-based flow cytometry RGS16-Galphao binding, fluorescence; actives lie on both sides. binding response (% of control), % at 10 µM. 220,000 tested, 0.38% active. AID 1441;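 note: Galphao activated by GDP with aluminum fluoride before binding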
RGS4-Gao reg: modulates binding of RGS4 to human Galphao. P09471. AID 1415. binding response (% of control), % at 10 µM. Multiplexed bead flow cytometry; actives lie on both sides. 220,000 tested, 0.33% active; in the data active = binding response below about 49% or above about 150%; inactive = in between;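 note: fluorescent Galphao activated with aluminum fluoride binding bead-coupled RGS4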
RGS-Gao: RGS4-Galphao interaction regulator (human). multiplexed bead flow cytometry, RGS–Galpha-o binding. RGS4–Galpha-o binding response, % at 10 µM. 1,600 tested, 99% active. shares compounds with RGS16-Gao HTS. AID 1504;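 note: fluorescently labeled Galpha-o bound to GDP with aluminium fluoride binding biotinylated RGS beads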
Biotin-avidin: counter-screen: compounds disrupting biotin binding to avidin beads; shares compounds with RGS16-Gao HTS; streptavidin beads, fluorescein-biotin binding, flow cytometry; inhibition, % at 10 µM; 1,700 tested, under 10 active; AID 1783;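 active = inhibition above 50%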;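 note: median green fluorescence of gated singlet beads compared with DMSO control wells; 0% = DMSO wells and 100% = complete loss of bead fluorescence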
RGS8-Gao confirm: confirmation of regulators of human RGS8-Galphao interaction | shares compounds with RGS16-Gao HTS | binding response (% of control), % at 10 µM | AID 1836 | 1,700 tested, 3% active | bead-based flow cytometry RGS8-Galphao binding, fluorescence; actives lie on both sides; in the data active = binding response below about 72% or above about 130%; inactive = in between;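 note: Galphao activated as GDP AlF4 complex before binding bead RGS8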
RGS7-Gao single: confirmation of regulators of human RGS7-Galphao interaction | shares compounds with RGS16-Gao HTS | bead-based flow cytometry RGS7-Galphao binding; actives lie on both sides | response (percent of control binding), % at 10 µM | 1,700 tested, 7.8% active | AID 1837; in the data active = response below about 75% or above about 130%; inactive = in between;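 note: fluorescent Galphao activated with GDP and aluminum fluoride binding bead-coupled RGS7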
RGS16-Gao conf: RGS16-Galphao interaction regulation, single point confirmation. bead-based flow cytometry, RGS16-Galphao binding; actives lie on both sides. AID 1838. response (% of control binding), % at 10 µM. shares compounds with RGS16-Gao HTS. 1,700 tested, 4% active; in the data active = response below about 74% or above about 130%; inactive = in between;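 note: Galphao activated as the GDP aluminium fluoride complex binding bead-coupled RGS16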
RGS4-Gao confirm: confirmation of regulators of human RGS4-Galphao interaction. binding response (% of control), % at 10 µM. RGS4-Galphao binding, multiplexed bead flow cytometry; actives lie on both sides. 1,700 tested, 4% active. AID 1840. shares compounds with RGS16-Gao HTS; in the data active = binding response below about 74% or above about 130%; inactive = in between
RGS19-Gao single: RGS19-Galphao interaction regulation, single point confirmation; response (percent of control binding), % at 10 µM; bead-based flow cytometry RGS19-Galphao binding; actives lie on both sides; shares compounds with RGS16-Gao HTS; 1,700 tested, 5% active; in the data active = response below about 50% or above about 160%; inactive = in between;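 note: 100% = no compound control and 0% = blank background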
Target sequence (P09471 whole entry, looked up): as above
Target sequence (P49795 whole entry, looked up): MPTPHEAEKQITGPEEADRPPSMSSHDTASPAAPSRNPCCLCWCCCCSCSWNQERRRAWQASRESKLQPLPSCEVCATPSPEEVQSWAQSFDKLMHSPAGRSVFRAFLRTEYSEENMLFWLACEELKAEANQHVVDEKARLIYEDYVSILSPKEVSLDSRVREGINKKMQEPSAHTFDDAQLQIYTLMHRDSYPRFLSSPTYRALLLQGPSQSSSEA
* = called active by the depositor; ? = inconclusive; / = no result shown; [ ] = remark or other dose. Unless noted, the rule behind the calls is not given here.

SMILES | RGS8-Gao | RGS7-Gao | GSH fluor | Avidin fluor | RGS16-Gao HTS | RGS4-Gao reg | Biotin-avidin | RGS8-Gao confirm | RGS7-Gao single | RGS16-Gao conf | RGS4-Gao confirm | RGS19-Gao single | others
Cc1ccccc1/C=N/n1c(-c2cc(-c3ccccc3)n[nH]2)n[nH]c1=S | 41* | ? | / | 2 | 30 | 37* | -2 | 95 | 109 | 91 | 96 | 97
Cn1nc(C(=O)Nc2nc3ccccc3[nH]2)ccc1=O | 104 | 99 | 13 | 13 | 104 | 102 | / | / | / | / | / | /
Cc1ccccc1NC(=S)NCc1cccn1C | 124 | 100 | 11 | 6 | 178*[activator] | 97 | -4 | 102 | 106 | 104 | 106 | 112 | RGS-Gao=97*
O=C1CCC(C(=O)N2CCCC(C(=O)c3ccc4c5c(cccc35)CC4)C2)=NN1 (stereo not drawn) | 104 | 103 | 14 | 11 | 104 | 100 | / | / | / | / | / | /
CCOC(=O)c1sc(-c2ccc(C(F)(F)F)cc2)nc1O | 100 | ? | / | 6 | 95 | 96 | / | / | / | / | / | /
CC(C)CC(NC(=O)C(CC(C)C)NC(=O)C(Cc1ccc(OCc2ccccc2)cc1)NC(=O)OC(C)(C)C)C(N)=O (stereo not drawn) | 99 | 101 | 8 | 8 | 100 | 96 | / | / | / | / | / | /
C#Cc1ccc([C@@H]2C=C(C(=O)Nc3ccccc3)O[C@H](OCC)[C@H]2CCCO)cc1 | 17* | 12* | 18 | 0 | 11* | 22* | 1 | 105 | 101 | 105 | 100 | 100
COc1ccc(-n2cc(CNCc3cnc4ccccn34)c(-c3cccc(F)c3)n2)cc1 | 90 | 88 | 11 | 4 | 90 | 92 | / | / | / | / | / | /
O=c1[nH]c2ccccc2nc1/C=C/c1ccc(Cl)cc1 | / | / | 10 | / | / | / | 0 | 101 | 99 | 101 | 102 | 102
Cc1nn(Cc2ccccc2Cl)c2sc(C(=O)Nc3ccccc3N3CCOCC3)cc12 | 100 | 95 | 14 | 12 | 105 | 97 | / | / | / | / | / | /
Cc1nnc(SCC(=O)Nc2cc(C(C)(C)C)nn2-c2ccccc2)s1 | 103 | 104 | 6 | 11 | 112 | 101 | / | / | / | / | / | /
COc1ccc(-c2cnnn2-c2ccc(NC(=O)c3ccc(S(=O)(=O)N4CCCCC4)cc3)cc2)cc1 | 25* | 21* | 10 | -2 | 14 | 22* | 0 | 100 | 99 | 98 | 99 | 103
C/C(=N\NC(=O)Cc1cccn1C)c1cccs1 | 30* | 31* | 21 | -2 | 27 | 34* | -1 | 102 | 104 | 102 | 104 | 106
CN1CCN(C(=O)c2cnn3c(C(F)(F)F)cc(-c4cccs4)nc23)CC1 | 104 | 99 | 24 | 3 | 107 | 100 | / | / | / | / | / | /
O=C(NCCCN1CCOCC1)c1sc2cc([N+](=O)[O-])ccc2c1Cl | 75 | ? | 17 | 6 | 25* | 100 | 0 | 65* | 95 | 13* | 79 | 30* | RGS-Gao=100*
COc1ccc(Br)cc1/C=N/Nc1cccc(C(=O)O)c1 | 99 | 172*[activator] | 12 | 78* | 98 | 112 | 1 | 96 | 64* | 81 | 79 | 67 | RGS-Gao=112*
CCNc1ccc(S(=O)(=O)N(C)C)cc1NCC(=O)Nc1ccccc1F | 107 | 104 | 8 | 13 | 112 | 102 | / | / | / | / | / | /
COCCNC(=O)c1ccc(C(=O)NCCOC)s1 | / | / | 36 | / | / | 233*[activator] | 3 | 100 | 98 | 99 | 99 | 90
CC(C)(C)c1cc(NCc2ccccn2)n2ncc(-c3ccccc3)c2n1 | 99 | ? | / | 10 | 100 | 98 | / | / | / | / | / | /
Cc1ccc(C(=O)COC(=O)c2cc(Cl)nc3ccccc23)cc1C | 158*[activator] | 118 | 55 | 5 | 805 | 130 | / | / | / | / | / | / | RGS-Gao=130*
CC(=O)NCC(=O)OCC(=O)c1ccc(Br)cc1 | 99 | 96 | 6 | 15 | 96 | 98 | / | / | / | / | / | /
Cc1cc(NC(=O)CSc2nc(C(C)C)nc3sc(C)c(C)c23)no1 | 100 | 101 | 31 | 12 | 102 | 98 | / | / | / | / | / | /
Cc1ccc(NS(=O)(=O)c2cc([N+](=O)[O-])ccc2N/N=C/c2sc(N3CCOCC3)nc2-c2ccccc2)c(C)c1 | 102 | ? | / | 22 | 103 | 110 | / | / | / | / | / | /
Cc1cc(N/N=C/c2ccc3c(c2)OCO3)nc2ccccc12 | 98 | ? | / | 6 | 92 | 94 | / | / | / | / | / | /
Cc1cccc(C(=O)Nc2nnc(SCC(=O)Nc3ccc4c(c3)oc3ccccc34)s2)c1 | 105 | 109 | 8 | 12 | 102 | 110 | / | / | / | / | / | /
SMILES | RGS8-Gao | RGS7-Gao | GSH fluor | Avidin fluor | RGS16-Gao HTS | RGS4-Gao reg | Biotin-avidin | RGS8-Gao confirm | RGS7-Gao single | RGS16-Gao conf | RGS4-Gao confirm | RGS19-Gao single | others
O=C(NC(=O)c1ccccc1O)c1ccc(C(F)(F)F)cc1 | 100 | ? | / | 8 | 94 | 93 | / | / | / | / | / | /
O=C1CCCC2=C1C(c1ccccc1O)C1=C(CCCC1=O)O2 | 141*[activator] | 110 | 6 | 7 | 259 | 113 | 0 | 100 | 102 | 102 | 101 | 96 | RGS-Gao=113*
CCOc1ccc(CC(=O)Nc2ccc(NC(=O)c3ccco3)cc2)cc1OCC | 23* | 20* | 12 | 1 | 16* | 28* | 0 | 102 | 104 | 105 | 105 | 100
CC(C)=NNC(=O)C1=NNC(=O)C1 | 102 | ? | / | 7 | 101 | 99 | / | / | / | / | / | /
O=C(COC(=O)c1ccccc1)NCc1cccs1 | 103 | 102 | 9 | 5 | 108 | 104 | / | / | / | / | / | /
CC1CCc2nc(NC(=O)CCSc3ccccc3)sc2C1 (stereo not drawn) | 70 | 79 | 20 | 5 | 20* | 79 | 2 | 102 | 102 | 102 | 102 | 108 | RGS-Gao=79*
O=C(N/N=C/c1ccccc1Br)C1CC1 | 97 | ? | 14 | 10 | 99 | 95 | / | / | / | / | / | /
